{
  "source": "PubChem BioAssay",
  "note": "Activity calls are given as the source filed them.",
  "data": [
    {"biological_target": "Homeobox protein Hox-A13 (Mus musculus) (UniProt Q62424)", "sequence (Q62424 whole entry, looked up)": "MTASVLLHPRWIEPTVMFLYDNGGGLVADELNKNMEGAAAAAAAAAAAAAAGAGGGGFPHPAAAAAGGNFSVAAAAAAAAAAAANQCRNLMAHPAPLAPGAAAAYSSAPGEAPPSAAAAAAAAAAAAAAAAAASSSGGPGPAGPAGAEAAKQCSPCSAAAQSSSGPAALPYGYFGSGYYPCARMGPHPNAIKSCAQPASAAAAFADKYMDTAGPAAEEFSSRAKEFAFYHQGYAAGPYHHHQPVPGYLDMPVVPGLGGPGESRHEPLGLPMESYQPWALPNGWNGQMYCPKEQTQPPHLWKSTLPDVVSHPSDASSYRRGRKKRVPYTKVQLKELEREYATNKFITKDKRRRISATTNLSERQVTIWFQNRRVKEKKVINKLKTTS", "test": "inhibitors of HoxA13-DNA binding, primary screen, biochemical, fluorescence polarization, labeled oligonucleotide (AID 1185)", "details": "15 min, higher = more signal, called active from +8 up or from −8 down", "values": [
      {"smiles": "Cc1ccc(S[C@]2(C(=O)O)CC(=O)N(Cc3ccccc3)[C@@H]2c2ccc(CO)cc2I)cc1", "z-score": "-2.92 (inactive)"},
      {"smiles": "COC(=O)[C@@H]1CCCN1C(=O)[C@@H](C)CO", "z-score": "1.64 (inactive)"},
      {"smiles": "CN1C(=O)C2C=CC(C(O)c3ccc(Br)cc3)N(N(c3ccccc3)c3ccccc3)C2C1=O", "note": "(stereo unspecified)", "z-score": "-0.704 (inactive)"},
      {"smiles": "C[C@H](c1ccccc1)N1C(=O)[C@H]2[C@H]3[C@H](O)[C@H](O)CC(=O)[C@@H]3CC[C@H]2C1=O", "z-score": "-1.84 (inactive)"},
      {"smiles": "CC(=O)OC[C@H]1O[C@@H](ON=C(C)CCN2CCc3nc(-c4ccccc4)c(-c4ccccc4)cc3C2)[C@H](OC(C)=O)[C@@H](OC(C)=O)[C@@H]1OC(C)=O", "z-score": "-5.05 (inactive)"},
      {"smiles": "CCc1cc2c(nc1CC)CCN(CCC(C)=NOC(C)CN1CCCc3nc(C)c(C)cc31)C2", "note": "(stereo unspecified)", "z-score": "-9.89 (active)"},
      {"smiles": "COC(=O)CC=C[C@@H](C)[C@@H](C=NO[C@H](C)c1cn([C@@H]2COC[C@H]2O)nn1)OC", "z-score": "0.0624 (inactive)"},
      {"smiles": "CO[C@H]1COC(=O)CC=C[C@H](C)[C@@H](NS(=O)(=O)c2ccc(C)cc2)COC(=O)CC=C[C@@H]1C", "z-score": "1.31 (inactive)"},
      {"smiles": "COc1ccc(O[C@H]2C=C[C@@H](c3ccccc3)O[C@@H]2COC(=O)CCC(C)=NO[C@H](C)c2cn([C@@H]3COC[C@H]3O)nn2)cc1", "z-score": "-6.96 (inactive)"},
      {"smiles": "CO[C@H]1COC(=O)[C@@H]2CCCN2C(=O)CC=C[C@@H](C)[C@H](OC)COC(=O)CC=C[C@@H]1C", "z-score": "-0.346 (inactive)"},
      {"smiles": "C#CCCCON=C1C[C@@H](O)[C@@H](O)[C@@H]2[C@@H]3C(=O)N(Cc4ccccc4)C(=O)[C@@H]3CC[C@H]12", "z-score": "-3.05 (inactive)"}
    ]}
  ]
}
